From the antibiotic and cytotoxicity screens of Wong et al. (2023)
About 1,500 (3.8%) of roughly 39,000 compounds were called active. Many of the other results were omitted from the sample, so actives are more common in it than they were.

Test system: HSkMC (human skeletal muscle cells)
Experiment: cytotoxicity call (relative viability < 0.9)
Conditions: 10 µM

| SMILES | cytotoxicity call |
| --- | --- |
| CC(C)CC#Cc1ccc2c(c1)O[C@@H](CN(C)C(=O)Cc1ccccn1)[C@@H](C)CN([C@H](C)CO)S2(=O)=O | inactive |
| Cc1cc(C(=O)Nc2cccc3c2O[C@@H](CN(C)S(=O)(=O)c2cn(C)cn2)[C@H](C)CN([C@H](C)CO)C3=O)n(C)n1 | inactive |
| C[C@@H]1CN([C@H](C)CO)C(=O)c2cc(NS(=O)(=O)c3ccccc3)ccc2O[C@@H]1CN(C)Cc1ccc(Oc2ccccc2)cc1 | active |
| CCC(C)C(N)C(=O)O (centres undefined) | inactive |
| C[C@@H]1CN([C@@H](C)CO)C(=O)Cc2cc(NS(=O)(=O)c3cccs3)ccc2O[C@H]1CN(C)Cc1ccc(Cl)c(Cl)c1 | inactive |
| CO[C@@H]1CN(C)C(=O)c2ccc(NC(=O)CN(C)C)cc2OC[C@@H](C)N(C(=O)c2ccncc2)C[C@H]1C | inactive |
| CC(C)NC(=O)Nc1cccc2c1O[C@H](CN(C)C(=O)NC1CCCCC1)[C@H](C)CN([C@@H](C)CO)C2=O | inactive |
| COc1cccc(NC(=O)N(C)C[C@H]2Oc3cc(C#Cc4ccncc4)ccc3S(=O)(=O)N([C@@H](C)CO)C[C@H]2C)c1 | inactive |
| COc1ccc(-c2cccc(-c3nc(C(=O)NCC(F)(F)F)cc4c3[C@H](CCO)N([S@@](=O)C(C)(C)C)C4)c2)cc1 | inactive |
| C[C@@H]1CN([C@H](C)CO)C(=O)c2cc(NC(=O)Nc3ccc(F)cc3)ccc2O[C@H]1CN(C)C(=O)Nc1ccc(C(F)(F)F)cc1 | inactive |
| C[C@@H]1CN([C@@H](C)CO)C(=O)Cc2cc(NC(=O)C3CC3)ccc2O[C@H]1CN(C)Cc1ccc2c(c1)OCO2 | inactive |
| CN(C)C/C=C/C(=O)Nc1ccc(C(=O)Nc2cccc(Nc3ncc(Cl)c(-c4c[nH]c5ccccc45)n3)c2)cc1 | active |
| O=C(C[C@H]1CC[C@@H]2[C@H](COC[C@H](O)CN2S(=O)(=O)c2ccc(F)cc2)O1)NCCN1CCCCC1 | inactive |
| C[C@H](CO)N1C[C@H](C)[C@H](CN(C)Cc2ccc(Cl)c(Cl)c2)Oc2ccc(NS(=O)(=O)c3ccccc3)cc2C1=O | inactive |
| C[C@@H]1CCCCO[C@H](CN(C)Cc2ccc(C(=O)O)cc2)[C@H](C)CN([C@H](C)CO)C(=O)c2cc(NC(=O)Nc3ccc(C(F)(F)F)cc3)ccc2O1 | inactive |
| COc1cc(NC(=O)Cn2cnc3c2c(=O)n(C)c(=O)n3C)cc(OC)c1OC | inactive |
| C[C@@H]1CN([C@@H](C)CO)C(=O)c2cc(NC(=O)Cc3ccccc3)ccc2O[C@@H]1CN(C)Cc1ccc(Oc2ccccc2)cc1 | active |
| C[C@@H]1CN([C@H](C)CO)C(=O)c2cccc(NC(=O)Nc3ccc(C(F)(F)F)cc3)c2O[C@H]1CN(C)Cc1ccccc1 | inactive |
| COc1ccc2c3c([nH]c2c1)[C@@H](CO)N(C[C@]13CCN(CC1)C(=O)Nc1ccccc1)C(=O)Nc1ccc(cc1)F | inactive |
| CN1C(=O)c2cc(NC(=O)c3cnccn3)ccc2OC[C@H]2O[C@@H](CC(=O)N[C@@H]3CCN(Cc4ccccc4)C3)CC[C@@H]21 | inactive |
| CC(C)C[C@H](NP(=O)(O)O[C@H]1O[C@@H](C)[C@@H](O)[C@@H](O)[C@@H]1O)C(=O)N[C@H](Cc1c[nH]c2ccccc12)C(=O)O | inactive |
| OC[C@H]1CC[C@@H]2O[C@H](CCc3ccc(C#CCc4ccccc4)cc3)[C@H](n3cc(-c4ccccc4)nn3)C[C@@H]2O1 | active |

| SMILES | cytotoxicity call |
| --- | --- |
| C[C@@H]1CN([C@H](C)CO)C(=O)c2cc(NC(=O)Nc3ccc4c(c3)OCO4)ccc2O[C@H]1CN(C)Cc1ccc(C(F)(F)F)cc1 | inactive |
| C[C@H](CO)N1C[C@H](C)[C@@H](CN(C)Cc2ccc3c(c2)OCO3)Oc2cc(C#CCN(C)C)ccc2S1(=O)=O | inactive |
| C[C@@H]1CN([C@@H](C)CO)C(=O)c2cccc(NC(=O)Nc3ccc(C(F)(F)F)cc3)c2O[C@H]1CN(C)Cc1ccc(Cl)c(Cl)c1 | active |
| COc1ccc(S(=O)(=O)N(C)C[C@@H]2OCCCC[C@H](C)Oc3ccc(NS(=O)(=O)c4ccc(Cl)cc4)cc3C(=O)N([C@H](C)CO)C[C@H]2C)cc1 | inactive |
| COc1ccccc1S(=O)(=O)N(C)C[C@H]1OCc2cn(nn2)CCCC(=O)N([C@H](C)CO)C[C@H]1C | inactive |
| C[C@@H]1CN([C@@H](C)CO)C(=O)c2c(c3ccccc3n2C)-c2ccccc2CO[C@@H]1CN(C)C(=O)c1cc(Cl)cc(Cl)c1 | inactive |
| O=C(CN1CCOCC1)NCC[C@H]1CC[C@H](NC(=O)c2ccccc2F)[C@H](CO)O1 | inactive |
| C[C@@H]1CN([C@H](C)CO)C(=O)c2cc(NC(=O)CCC(F)(F)F)ccc2O[C@@H]1CN(C)C(=O)Nc1cccc2ccccc12 | inactive |
| C[C@@H]1CN([C@H](C)CO)C(=O)c2cc(NS(=O)(=O)c3ccc(F)cc3)ccc2O[C@H]1CN(C)Cc1ccncc1 | inactive |
| C[C@H]1CN([C@@H](C)CO)C(=O)Cc2cc(NS(=O)(=O)c3ccc(Cl)cc3)ccc2O[C@@H]1CN(C)Cc1ccc(Cl)c(Cl)c1 | inactive |
| C[C@@H]1CCCCO[C@H](CN(C)Cc2ccc(C(F)(F)F)cc2)[C@H](C)CN([C@H](C)CO)C(=O)c2cc(NC(=O)Nc3ccccc3)ccc2O1 | active |
| Cc1noc(C)c1NC(=O)Nc1cccc2c1O[C@@H](CN(C)C(=O)NC(C)C)[C@@H](C)CN([C@H](C)CO)C2=O | inactive |
| CCc1nc2ccc(C(=O)NC3CCN(Cc4ccccc4)CC3)cn2c1N(C)CCN1CCOCC1 | inactive |
| COc1ccc(S(=O)(=O)Nc2ccc3c(c2)CC(=O)N([C@H](C)CO)C[C@H](C)[C@@H](CN(C)Cc2ccc(Oc4ccccc4)cc2)O3)cc1 | inactive |
| C[C@@H]1CCCCO[C@H](CN(C)Cc2ccc3c(c2)OCO3)[C@H](C)CN([C@H](C)CO)C(=O)c2cc(NC(=O)Nc3ccc4c(c3)OCO4)ccc2O1 | inactive |
| COc1ccc(S(=O)(=O)Nc2ccc3c(c2)C(=O)N([C@H](C)CO)C[C@@H](C)[C@@H](CN(C)Cc2ccc(Cl)c(Cl)c2)OCCCC[C@H](C)O3)cc1 | active |
| OC[C@H]1O[C@H](Nc2ccccc2)C[C@@H]1O | inactive |
| COC(=O)c1c(CC[C@@H](CO)NC(=O)N[C@H](Cn2cc(Cc3ccccc3)nn2)C(C)C)oc(C(C)=O)c1C(=O)OC | inactive |
| C[C@@H]1CCCCO[C@@H](CN(C)S(C)(=O)=O)[C@@H](C)CN([C@@H](C)CO)C(=O)c2cc(NS(=O)(=O)c3ccccc3)ccc2O1 | inactive |
| C[C@H](CO)N1C[C@H](C)[C@@H](CN(C)Cc2ccc(C(F)(F)F)cc2)Oc2ccc(NC(=O)Nc3ccc4c(c3)OCO4)cc2CC1=O | active |
| C[C@@H]1CCCCO[C@@H](CN(C)C(=O)Nc2cccc3ccccc23)[C@H](C)CN([C@H](C)CO)C(=O)c2cc(NS(=O)(=O)c3cccs3)ccc2O1 | inactive |
| COc1ccc(NC(=O)Nc2cccc3c2O[C@@H](CN(C)Cc2ccc(C(F)(F)F)cc2)[C@@H](C)CN([C@H](C)CO)C3=O)cc1 | inactive |

| SMILES | cytotoxicity call |
| --- | --- |
| C[C@H](CO)N1C[C@H](C)[C@H](CN(C)CC2CC2)Oc2ccc(NC(=O)CCN3CCOCC3)cc2CC1=O | inactive |
| NC[C@](O)(c1cccs1)C1CC1 | inactive |
| C[C@@H]1CN([C@@H](C)CO)C(=O)c2cccc(NC(=O)c3nc4ccccc4s3)c2O[C@@H]1CN(C)S(=O)(=O)c1cn(C)cn1 | inactive |
| C[C@@H]1CCCCO[C@H](CN(C)CC2CCCCC2)[C@@H](C)CN([C@H](C)CO)C(=O)c2cc(NC(=O)Nc3ccccc3)ccc2O1 | inactive |
| Brc1ccc2nc(N3CCCN(Cc4ccccc4)CC3)nc(NC3CCN(Cc4ccccc4)CC3)c2c1 | active |
| Cc1ccc(OCc2ccc(Cl)cc2)c(C(C)(C)C)c1 | inactive |
| C[C@H]1CN([C@@H](C)CO)C(=O)Cc2cc(NC(=O)Nc3ccc(C(F)(F)F)cc3)ccc2O[C@H]1CN(C)C(=O)Nc1ccccc1 | active |
| O=C(C[C@H]1C[C@H]2c3cc(NC(=O)NC4CCCC4)ccc3O[C@H]2[C@@H](CO)O1)NCc1ccc(-c2ccccc2)cc1 | inactive |
| C[C@H]1CN([C@@H](C)CO)C(=O)c2cc(NC(=O)CCC(F)(F)F)ccc2O[C@@H]1CN(C)C(=O)Nc1ccc(C(F)(F)F)cc1 | inactive |
| C[C@H]1CN([C@@H](C)CO)C(=O)c2cccc(NC(=O)Nc3ccccc3)c2O[C@H]1CN(C)C(=O)Nc1cccc2ccccc12 | inactive |
| O=C(C[C@@H]1C=C[C@@H](NC(=O)c2cccc(F)c2)[C@H](CO)O1)NCCN1CCCC1 | inactive |
| C[C@@H]1CN([C@H](C)CO)C(=O)c2cccc(NC(=O)Nc3cccc4ccccc34)c2O[C@@H]1CN(C)C(=O)Nc1ccccc1 | inactive |
| CCCCCCCCCCCCCCCC(=O)OC[C@H](NC(=O)C(Cl)Cl)[C@H](O)c1ccc([N+](=O)[O-])cc1 | inactive |
| COCC(=O)N1C[C@@H](C)[C@@H](OC)CN(C)C(=O)c2ccc(NC(=O)Nc3cccc(F)c3)cc2OC[C@@H]1C | inactive |
| C[C@@H]1CCCCO[C@@H](CN(C)C(=O)CCC(F)(F)F)[C@@H](C)CN([C@@H](C)CO)C(=O)c2cc(NC(=O)Cc3ccccc3)ccc2O1 | inactive |
| C[C@H]1CCCCO[C@@H](CN(C)C)[C@@H](C)CN([C@@H](C)CO)C(=O)c2cc(NS(=O)(=O)c3cn(C)cn3)ccc2O1 | inactive |
| C[C@H]1CN([C@@H](C)CO)C(=O)c2cccc(NC(=O)Nc3ccccc3)c2O[C@@H]1CN(C)Cc1ccc(Oc2ccccc2)cc1 | active |
| C[C@H](CO)N1C[C@H](C)[C@@H](CN(C)S(=O)(=O)c2cn(C)cn2)Oc2c(NC(=O)CCC(F)(F)F)cccc2C1=O | inactive |
| C[C@H](CO)N1C[C@H](C)[C@H](CN(C)S(=O)(=O)c2ccc(Cl)cc2)OCCCC[C@H](C)Oc2ccc(NC(=O)Nc3ccc(C(F)(F)F)cc3)cc2C1=O | inactive |
| CO[C@@H]1CN(C)C(=O)c2ccc(NS(=O)(=O)CC(F)(F)F)cc2OC[C@H](C)N(Cc2cccnc2)C[C@H]1C | inactive |
